The values below come from PubChem BioAssay.

Values without a mark were called inactive. No rule for the calls is given here.

In this assay the target is Pantothenate synthetase (Mycobacterium tuberculosis (strain ATCC 25618 / H37Rv)) (UniProt P9WIL5). Nature of the assay: Coupled enzyme confirmation of inhibitors against recombinant Mtb PanC (AID 375).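 Also: 0% = full reaction with vehicle and 100% = no enzyme background.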 To be noted: coupled enzyme assay; at 10 µM, hits give high values.
Pantothenate synthetase (Mycobacterium tuberculosis (strain ATCC 25618 / H37Rv)), sequence (P9WIL5 whole entry, looked up): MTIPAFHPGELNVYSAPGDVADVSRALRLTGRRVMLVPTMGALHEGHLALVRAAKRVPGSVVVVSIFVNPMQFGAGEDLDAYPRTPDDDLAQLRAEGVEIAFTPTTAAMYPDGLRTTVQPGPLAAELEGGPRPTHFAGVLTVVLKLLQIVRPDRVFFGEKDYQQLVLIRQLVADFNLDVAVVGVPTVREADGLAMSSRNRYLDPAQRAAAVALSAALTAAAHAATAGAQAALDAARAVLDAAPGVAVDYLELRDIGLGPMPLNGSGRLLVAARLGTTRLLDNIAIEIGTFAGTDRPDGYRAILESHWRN
The inhibition is the share of the control response that was lost under treatment. Regarding `COc1cccc(N2CCN(CC(=O)NCc3cccs3)CC2)c1`, the inhibition was 3%. Under `CC(=O)N1CCc2c(sc(NC(=O)c3ccc(S(=O)(=O)N(C)C)cc3)c2C#N)C1` stands 0%. Under `COc1cccc(C(=O)Nc2ccc(N(C)C)cc2)c1OC` stands 8%. The result for `CSc1ccccc1NC(=O)CN(c1ccccc1)S(=O)(=O)N(C)C` reads 3%; that for `CCCCOc1ccc(-c2nnc(N)s2)cc1`, 0%; that for `CC1CCCN(C(=O)c2cc3c(-c4ccc(Cl)cc4)nn(C)c3s2)C1` (configuration not stated), 4%.

In the case of `Cc1c(C=NCCOCc2ccccc2)cnn1C`, the inhibition was 0%. The result for `O=C(NCc1ccc2c(c1)OCO2)c1cc2n(n1)C(C(F)(F)F)CC(c1ccc3c(c1)OCO3)N2` (configuration not stated) reads 0%; that for `CCOC(=O)c1ccc(NC(=O)CSc2n[nH]c(-c3ccncc3)n2)cc1`, 5%. `CC(C)c1nccn1S(=O)(=O)c1cc(Cl)ccc1Cl`: the inhibition was 0%. The result for `COCCN1C=C(C(=O)OC)C(c2cc3c(cc2Br)OCO3)C(C(=O)OC)=C1` reads 0%; that for `Cc1nn(Cc2ccc(C(=O)NC3CCCCC3)o2)c(C)c1Br`, 2%; that for `COc1ccc(CN(CC(=O)NCc2ccco2)C(=O)CCC(=O)Nc2nccs2)cc1`, 0%. Under `CCOC(=O)CN(C(=O)CSc1nnc(-c2ccncc2)n1CCCN(C)C)c1ccccc1` stands 11%; under `O=C(c1cc(-c2cccs2)on1)N1CCc2ccccc2C1`, 2%; under `Cc1cnc(C(=O)Nc2ccc(N3CCOCC3)cc2)cn1`, 4%.

As to `CC1CCCCN1CCNS(=O)(=O)c1ccc2c(c1)oc(=O)n2C` (configuration not stated), the inhibition was 0%.

For `COc1ccc(-c2noc(CSc3nc(N)c(-c4ccccc4)c(=O)[nH]3)n2)cc1OC`, the inhibition is 9%.

On to `O=C1C2CC=C(Cl)CC2C(=O)N1CNc1ccccn1` (configuration not stated), for which the inhibition was 0%.

Consider `O=C(NCc1nnc(SCC(=O)N2CCCCCC2)o1)c1ccco1`, for which the inhibition is 8%. In the case of `CCC(C)(C)n1nnnc1C(c1ccc(OC)c(OC)c1)N1CCN(c2ccccc2)CC1` (configuration not stated), the inhibition is 0%.

With `O=C(Nc1ccc2c(c1)C(=O)N(C1CCCCC1)C2=O)C1CCCO1` (configuration not stated), the inhibition is 6%.
